This is one part of a sample in which hits are shown more often than they occur.
ERG-DNA inh = ERG Ets/DNA interaction inhibition | P11308 | fluorescence polarization, His-ERG Ets domain / labelled DNA | Potency, µM (doses to about 76.9 µM), for inactives: at the top dose FP activity, negative = inhibition, actives largely listed as inhibitors | 370,000 tested, 0.028% active | AID 624246; active = well fitted inhibition curve with a large enough effect in the polarisation, with a control signal flat; inconclusive = small, poorly fitted or top-dose-only effect, or effect the other way, or a change in a side signal; inactive = no such curve, though single readings can be large or run the other way; the % refers to the polarisation;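 note: polarization taken with two DNA probes labelled with fluorescein and Texas red; potency is the fitted concentration of half-maximal effect; % of control where 0% means no effect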
Target sequence (P11308 whole entry, looked up, the tested form may be a part): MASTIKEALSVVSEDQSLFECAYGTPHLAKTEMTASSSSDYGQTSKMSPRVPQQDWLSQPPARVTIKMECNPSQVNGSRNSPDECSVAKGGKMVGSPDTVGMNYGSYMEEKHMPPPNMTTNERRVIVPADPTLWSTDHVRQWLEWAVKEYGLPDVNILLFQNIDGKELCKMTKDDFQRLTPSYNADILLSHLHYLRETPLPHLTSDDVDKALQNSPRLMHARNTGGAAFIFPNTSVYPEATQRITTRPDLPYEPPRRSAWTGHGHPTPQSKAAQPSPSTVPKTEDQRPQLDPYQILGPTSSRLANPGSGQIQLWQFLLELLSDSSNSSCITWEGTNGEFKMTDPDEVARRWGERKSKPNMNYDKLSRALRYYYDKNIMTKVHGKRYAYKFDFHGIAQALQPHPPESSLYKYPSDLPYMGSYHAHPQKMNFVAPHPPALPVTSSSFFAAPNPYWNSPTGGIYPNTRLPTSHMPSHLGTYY
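His-tagged ERG Ets domain (1 uM in the protein solution; 300mM KCl, 50mM Tris-HCl, 1mM EDTA, 1mM DTT, pH 7.5) received compound, then a probe mix of 5 nM fluorescein-DNA and 100nM Texas-615-DNA. Fluorescence polarization was read for both dyes.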
RORgamma inh = blocks mouse ROR gamma transcriptional activity. P51450. Drosophila S2 Gal4-RORgamma UAS-luciferase reporter, 20 h. Potency, µM (titrated, usually from 53.6 µM), without a hit: at the top dose activity change, negative = inhibition, most hits filed as inhibitors. 310,000 tested, 5.4% active. AID 2551; note: potency is the fitted concentration of half-maximal effect; % is set by controls: 0 for no effect and ±100 for the full control effect; nearly all actives have a fitted effect of over 60% in size
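Schneider cells (Drosophila), stable Gal4 DBD–ROR gamma + UAS-luc; 1 hr cmpd preincubation; Cu2+ induction 700 uM final; 20 hr ambient; luminescence.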
Giardia kill = Giardia lamblia killing. Giardia lamblia trophozoite viability. activity change, % at 7.66 µM, hits read low. 340,000 tested, 0.15% active. AID 540267; in the data active = activity change below about -80%; inconclusive = between about -30% and that limit;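 note: parasites exposed to compound for two days anaerobically before the ATP read; % is set by controls: 0 for no effect and ±100 for the full control effect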
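Trophozoite viability was measured as ATP-dependent luminescence, read 15-30 min after reagent addition. Before that, parasites at 100 cells/well were exposed to compounds for 48 h, anaerobically, at 37 deg C.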
Gal4-VP16 FLuc = Gal4-VP16 reporter inhibition counter-screen; Drosophila S2 Gal4-VP16 UAS-luciferase, luminescence, 20 h; Potency, µM (doses to about 53.6 µM), for the others: top-dose activity, negative = inhibition, most hits filed as inhibitors; 310,000 tested, 3.5% active;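 note: Gal4-VP16 expression switched on by copper sulfate through the metallothionein promoter; potency is the fitted concentration of half-maximal effect; % is set by controls: 0 for no effect and ±100 for the full control effect; nearly all actives have a fitted effect of over 50% in size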
Integrin act MD = integrin-mediated muscular dystrophy alleviation activation. alpha7betagal myoblasts, beta-gal FDG fluorescence, 48 h. Potency, µM (doses to about 38.3 µM), inactives show at the highest dose activation, actives largely listed as activators. 350,000 tested, 0.064% active. AID 624291;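 note: potency is the fitted concentration of half-maximal effect; 100% = response of the positive control SU9516; nearly all actives have a fitted effect of over 60% in size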
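alpha7betagal+/- myoblasts (passage 13, 250/well) treated 48 h at 37C with compounds at 1:260 dilution of DMSO stock. Lysed, then beta-galactosidase activity read as FDG fluorescence (ex 480/em 540) after 30 min, with pre-read for autofluorescence.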
Numbers without * were called inactive; ? = inconclusive; / = no result given; [ ] = remark or other dose. Unless noted, calls come from the whole dose curve; as a rule, active = well fitted curve in the direction sought with a large enough effect; inconclusive = small, poorly fitted or top-dose-only effect, or another doubt; inactive = no such curve, though single readings can be large; an effect the other way counts as inactive or inconclusive.

SMILES | ERG-DNA inh | RORgamma inh | Giardia kill | Gal4-VP16 FLuc | Integrin act MD
Cc1ccc(/C=C/C(=O)Nc2ccccc2C(N)=O)o1 | -10% | / | / | / | /
CCOc1ccc(NC(=O)C2CCN(S(=O)(=O)c3ccc4c(c3)oc(=O)n4C)CC2)cc1 | 0% | / | / | / | /
CCc1ccc(CN(Cc2ccco2)C(=O)c2ccc(OC)cc2)cc1 | -1% | / | / | / | /
COc1ccc(CCNC(=S)NC(=O)c2ccc(Br)cc2)cc1OC | 4% | 13µM* | -3 | ? | -1%
O=C1c2cccc3c([N+](=O)[O-])ccc(c23)C(=O)N1O | -9% | ? | -24 | 13µM* | 0%
Cc1ccc(-n2c(CNc3ccc(C)c(Cl)c3)n[nH]c2=S)cc1 | -3% | 2.5µM* | -6 | -17% | ?
Cn1c(=O)[nH]c(=O)c2c1nc(N1CCNCC1)n2Cc1ccccc1 | -5% | -5% | 6 | -12% | 13%
O=C(N/N=C/c1cc(Cl)cc([N+](=O)[O-])c1O)c1ccc2c(c1)OCO2 | -8% | 0.79µM* | -15 | 0.89µM* | -18%
CN1CCN(c2ccccc2NC(=O)c2ccc([N+](=O)[O-])o2)CC1 | 6% | ? | -92* | ? | -54%
CC1(C)C(c2ccco2)=[N+]([O-])C2(CCCCC2=O)N1O (centres undefined) | -12% | -18% | -13 | -1% | 1%
N=c1n(CC(=O)c2cccc([N+](=O)[O-])c2)c2ccccc2n1Cc1ccccc1 | 2% | 7.1µM* | 6 | ? | -47%
CC(C)c1nn2c(=O)cc(COC(=O)c3cccc(NC(=O)COc4ccc(F)cc4)c3)nc2s1 | -4% | / | / | / | /
Cc1onc(-c2c(F)cccc2Cl)c1C(=O)Nc1nnc(-c2ccccc2)s1 | 2% | 14µM* | 19 | ? | 24%
C[C@@H](c1ccccc1)N1C(=O)[C@H]2[C@@H]3[C@H](O)C=CC(=O)[C@H]3CC[C@H]2C1=O | / | ? | / | -12%[10 µM] | /
CCCNC(=O)c1ccc(-c2nc3ccccc3s2)s1 | 9% | 11µM* | ? | ? | 11%
Cc1cccc(NC2=C(NC(=O)c3ccccc3)C(=O)c3ccccc3C2=O)c1 | 7% | ? | -4 | ? | -35%
CC1CCCCC1NC(=O)/C(C#N)=C/c1ccccc1F (centres undefined) | -3% | 11µM* | 12 | 11µM* | -67%
O=C(COC(=O)Cn1cnc2ccccc21)Nc1cccc([N+](=O)[O-])c1 | 1% | -12% | 13 | -3% | 11µM*
Cc1ccc(CN(C)C(=O)C2CCC(=O)N(C3CCCCCC3)C2)cc1 (centres undefined) | -9% | 31% | 8 | 0% | -31%
CC1=C(C)C(=O)C(N2CCOCC2)=CC1=O | -7% | 22µM* | -5 | ? | -39%
O=S(=O)(c1ccccc1)c1ncc(C(F)(F)F)cc1Cl | 0% | 8.9µM* | 10 | 16µM* | -66%
COc1ccccc1CNc1ncnc2sccc12 | 3% | ? | -14 | ? | -15%
CC(C)(C)c1cc(CCC(=O)NNC(=O)c2ccco2)cc(C(C)(C)C)c1O | 1% | 18% | -2 | 2% | 16%
O=C(NC1=C(NC2CCS(=O)(=O)C2)C(=O)c2ccccc2C1=O)c1ccccc1 (centres undefined) | 1% | 13µM* | 8 | ? | -59%
O=C1C(=O)c2ccccc2C([O-])=C1[n+]1ccccc1 | -7% | -22% | -11 | -20% | -14%
SMILES | ERG-DNA inh | RORgamma inh | Giardia kill | Gal4-VP16 FLuc | Integrin act MD
CC1=NOC2(C1)N(C)c1ccccc1C2(C)C (centres undefined) | 5% | 1% | 1 | -9% | -15%[7.66 µM]
NNC(=S)NC1CCCCCCCCCCC1 | -12% | 0.28µM* | -8 | 2.8µM* | 7%
Cc1cc(C)c2c(NC(=S)NC(=O)c3ccccc3)nn(C)c2n1 | -2% | 1.4µM* | -3 | 5µM* | 2%
CC(=O)c1ccc(NS(=O)(=O)c2cccc(S(=O)(=O)c3ccc(Cl)cc3)c2)cc1 | 8% | / | / | / | /
CSc1nnc(NC(=O)c2nc(S(=O)(=O)Cc3ccccc3F)ncc2Cl)s1 | -2% | 16µM* | -8 | 10µM* | -72%
Cc1ccc2c(c1)sc(=NC(=O)C1CC1)n2C | -4% | -26% | 8 | -7% | 0%
N#CCCCS(=O)(=O)c1nnnn1-c1ccc(Br)cc1 | / | 8% | / | -22% | /
COCc1nnc(NC(=O)c2cc(C(=O)OC)cc([N+](=O)[O-])c2)s1 | 11% | -31% | -5 | 4% | 0%
Cc1ccc(S(=O)(=O)N2CCOCC2)cc1C(=O)NC(=S)N1CC(C)OC(C)C1 (centres undefined) | -3% | 4.5µM* | 5 | 16µM* | -4%
CC(=O)Nc1cccc(C(=O)/C=C/c2ccc(F)cc2)c1 | 3% | 13µM* | -28 | ? | -67%
Cc1ccc(C(=O)NC(=S)NCc2ccccc2)cc1 | 3% | 10µM* | -24 | 13µM* | -7%
CCN(Cc1ccncc1)S(=O)(=O)c1ccc(C(C)=O)cc1 | -1% | 31% | 1 | 7.9µM* | -26%[7.66 µM]
C=CCn1c(SCC(=O)NNC(=O)Nc2ccc(C)cc2)nnc1-c1ccccc1 | 8% | 14% | 14 | 4% | -4%
COc1ccc(Br)cc1C1NC(c2ccc3c(c2)OCO3)=CC(c2ccccc2O)N1 (centres undefined) | / | / | -17 | / | /
Cc1ccn2c(Nc3ccc4c(c3)OCO4)c(-c3ccccn3)nc2c1 | ? | ? | -21 | ? | -10%
CCOc1ccc(C(c2c(NC(=O)c3ccccc3)sc(C)c2C)N2CCN(CCO)CC2)cc1 (centres undefined) | -5% | 34% | -8 | ? | -5%
Cc1nnc(N/N=C/c2cc(C)n(-c3ccc(F)cc3)c2C)n1N | 4% | 11µM* | 3 | ? | -3%
CCN(CC)c1ccc2c(Cl)c(Br)c(=O)oc2c1 | 2% | ? | -6 | 4µM* | -65%
O=S(=O)(NCc1ccncc1)c1ccc(Br)s1 | -4% | -39% | 0 | 1.8µM* | -17%
COc1n[nH]c(C(=O)Nc2cc(Cl)ccc2Cl)c1[N+](=O)[O-] | -4% | ? | -5 | ? | -14%
CC1=NN(C(N)=S)C(=O)C1N=Nc1ccc(C)c(Br)c1 (centres undefined) | -4% | 0.71µM* | -21 | 2.8µM* | -2%
COc1ccc(/C=C/C(=O)Nc2cc(C)nn2-c2nc3ccccc3[nH]2)cc1 | / | 1.8µM* | -22 | 2.5µM* | -48%
CC/C(=N\NC(=O)c1ccc(-c2ccccc2)cc1)C12CC3CC(CC(C3)C1)C2 | -3% | 22µM* | 5 | ? | -9%
CCOc1cc(C(=O)NCc2ccc(-c3nc4ccccc4o3)cc2)cc(OCC)c1OCC | 3% | 8% | -7 | 12% | 21%
COc1cc(OC)cc(C(=O)NC(=S)NCc2ccco2)c1 | -3% | 5µM* | -5 | 11µM* | -32%
COc1ccccc1NC(=S)NCc1ccccc1 | -5% | 14µM* | 5 | ? | -25%
C=CCn1c(-c2cccn(Cc3ccc(Cl)cc3)c2=O)n[nH]c1=S | 0% | 6.3µM* | -21 | ? | 16%
